According to PubChem BioAssay (NCI):
Compounds without any hit were thinned out: in the full panel of roughly 83,000, 20% have a hit.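 Method: cells in 96-well plates; compound added at one concentration; 48 h incubation; percent growth measured; values under 10 scored active.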 Values without a mark were called inactive. Calls of active or inactive are those of the source.

Tested on: HL-60(TB) leukemia
Assay: NCI-60 one-dose screen, 48 h (100 = growth as untreated, 0 = no growth, -100 = all killed)
Conditions: 10 µM unless noted

Structure (SMILES) | growth
CCN(CC)c1ccc(/C=N\NC(=O)/C=C/C=C/c2ccc3c(c2)OCO3)c(O)c1 | 2.66% (active)
O=C(Cn1cc(CN2CCN(c3ccnc4cc(Cl)ccc34)CC2)nn1)Nc1cccc([N+](=O)[O-])c1 | 102%
C=C1C(=O)O[C@H]2[C@H]1CC/C(COC(=O)NCCCCNC(=O)OC/C1=C/CC[C@@]3(C)O[C@H]3[C@H]3OC(=O)C(=C)[C@@H]3CC1)=C\CC[C@@]1(C)O[C@@H]21 | -50.7% (active)
CCN1C(=O)CC(SC2CC(=O)N(CC)C2=O)C1=O (configuration not stated) | 79.9%
COc1ccc(C2=CN3CC=CCC3CC2=O)cc1 (configuration not stated) | 110%
COC(=O)[C@@]1(C)CC[C@]2(C)CC[C@]3(C)C4=CC=C5C(=CC(=O)C(O)=C5C)[C@]4(C)[C@@H](O)C[C@@]3(C)[C@@H]2C1 | 49.6%
O=NN(C(=O)NC1CCC(C(=O)O)CC1)C1CCC(C(=O)O)CC1 (configuration not stated) | 112%
COc1cccc(C2C(C#N)=C(N)Oc3cc(OC)ccc32)c1 (configuration not stated) | -32.2% (active)
Cc1cc(N2CCCC2)nc(NCc2cc(Nc3ccnc4cc(Cl)ccc34)ccc2F)n1 | -61.1% (active)
CN(C)CCCC(C#N)c1ccccc1 (configuration not stated) | 118%
O=C1Nc2ccccc2/C1=C\c1c[nH]c2ccc(Br)cc12 | 73.1%
COc1cc(C2C3=C(COC3=O)N(CCO)c3cc4c(cc32)CCC4)cc(OC)c1O (configuration not stated) | -8.61% (active)
CC(O)CN(CC(C)O)c1ccc2c(c1)Cc1cc([N+](=O)[O-])ccc1-2 (configuration not stated) | 74.5%
CSC1=Nc2c(c(C)c(-c3ccccc3)n2CCCN2CCCCC2)C2=NC(=O)C[C@H](C)N12 | -33.2% (active)
C[C@]12CC[C@@H]3c4cc(OC(F)F)c(OS(N)(=O)=O)cc4CC[C@H]3[C@@H]1CC[C@@H]2O | 1.17% (active)
Cc1c(C)c2c(c(C)c1OCC(=O)O)CC[C@@](C)(CCC[C@@H](C)CCC[C@@H](C)CCCC(C)C)O2 | 1.94% [50 µM] (active)
N=C(N)c1ccc(-c2ccc(-c3ccc(Cl)cc3Cl)s2)nc1 | -35.7% (active)
COc1ccc(CNc2c3ccccc3nc3ccccc23)c(OC)c1 | 36.9%
COc1ccccc1/C=N\Nc1ccc([N+](=O)[O-])cn1 | 89.5%
O=C(/C=C/c1c[nH]c2ccccc12)c1ccc(O)c(CN2CCN(c3ccc(F)cc3)CC2)c1 | 97%
CC(=O)CC(c1ccccc1)c1c(C)[nH]c2ccccc12 (configuration not stated) | 107%

Structure (SMILES) | growth
COc1cc(C(=O)/C=C/c2c(C(F)(F)F)nc3sccn23)cc(OC)c1OC | -20% (active)
Cc1cccc2c(NCCN(C)C)c3cccc(C(=O)NCCN(C)C)c3nc12 | -8.73% (active)
O=C(CN1CCN(c2cc3c(cc2F)c(=O)c(C(=O)O)cn3C2CC2)CC1)N/N=C/c1ccco1 | 103%
CCSc1oc(-c2ccccc2)nc1[P+](c1ccccc1)(c1ccccc1)c1ccccc1 | -35.1% (active)
Nc1nc(N)c2nc3c(nc2n1)CCCCCCCCCC3 | 33.4%
CC1SC(c2c(Cl)cccc2Cl)N(NC(=O)c2[nH]c3ccc(F)cc3c2-c2ccccc2)C1=O (configuration not stated) | 103%
COc1ccc(-c2nc(N/N=C/c3cccc(O)c3)nc(N3CCOCC3)c2C#N)cc1 | 49.2%
COc1ccc2c(c1)OC(N)=C(C#N)C2c1ccc(F)c(F)c1 (configuration not stated) | -18.4% (active)
O=C1/C(=C/c2ccc(Br)cc2)COc2ccc(O)c(O)c21 | -23.2% (active)
COc1nc(OC)nc(-c2cc(C(=O)c3ccc(Br)cc3)n3cc(C)cc(C)c23)n1 | 99%
CC(=O)Nc1ccc(S(=O)(=O)N/N=C\c2ccc(Cl)c(Cl)c2)cc1 | 1.93% (active)
NC(N)=N/N=C\c1ccc(OCc2ccccc2)cc1 | 43.1%
Cc1nc(-c2ccccc2)cc2c(O)c(C(=O)NN)[nH]c(=O)c12 | 126%
O=C(/C(=C(\C(=O)c1ccccc1)c1ccccc1)c1ccccc1)c1ccccc1 | -1.48% (active)
COc1ccc(Cc2cnc(N)nc2N)cc1OC | 95.2%
CCCOc1cc2ccccc2cc1C(=O)Nc1nc(N)c2c(ccc3nccc32)[nH]1 | -56.3% (active)
O=C1c2cccc(NCCN=Cc3cc(O)ccc3O)c2C(=O)c2c(NCCN=Cc3cc(O)ccc3O)cccc21 | -72.5% (active)
CCC1CCc2nc3sc(C(=O)Nc4cccc(C)c4)c(N)c3cc2C1 (configuration not stated) | 55.7%
CC1CN(CC(O)c2ccc(Br)cc2)CCO1 (configuration not stated) | 85.4%
Nc1nc(N)c2c(n1)NC(c1cccc(Nc3ccnc4cc(C(F)(F)F)ccc34)c1)CC(c1ccc3c(c1)OCO3)=N2 (configuration not stated) | 76.5%
CC(=O)OC(C)c1cccc(C#N)c1 (configuration not stated) | 105%

Structure (SMILES) | growth
CCN(CC)CCCCNc1c2ccc(Cl)cc2nc2ccc(OC)cc12 | -34.8% (active)
Nc1nc2c(c(=O)[nH]1)C1(C(=O)Nc3ccccc31)c1c(nc(N)[nH]c1=O)N2 | 108%
CC(C)Cc1cc(CNC(=O)C2[C@H]3CN(C(=O)c4ccccc4)C[C@@H]23)nn1-c1ccccc1 (some centres not stated) | 94.2%
COc1cccc(NCc2nnc(Nc3ccc(Cl)cc3)c3ccccc23)c1 | -27.1% (active)
CC(=N\N=C(N)N)/C(=N/N=C(N)N)c1ccccc1 | 98.7%
Cc1sc2ncn(CC(=O)Nc3ccc(S(N)(=O)=O)cc3)c(=O)c2c1C | 103%
CCOC(=O)c1ccc(Nc2ccnc(SCC(=O)c3ccc(C#N)cc3)n2)cc1 | 75.6%
COc1ncc(-c2ccc3nccc(C#CCCCCC(=O)NO)c3c2)cc1NS(=O)(=O)c1ccc(F)cc1F | -33.3% (active)
CN(C)c1ccc(-c2nc3ncc(Br)cc3o2)cc1 | 85.8%
NS(=O)(=O)c1ccc(-n2nc(-c3ccc(Cl)cc3)ccc2=O)cc1 | 83.7%
Cc1cc(/C=C2\SC(=Nc3ccccc3)N(C3CCCC3)C2=O)c(C)n1-c1ccc(Cl)cc1 | -27.3% (active)
CCOC(=O)c1cc2c(n1Cc1cccc(OC)c1)-c1oncc1CCC2 | 7.26% (active)
COc1ccc(/C=C/C(=O)c2cc3c(N)c(C(=O)Nc4cccc5ccccc45)sc3nc2C)cc1 | 81.9%
Cc1cccc(C[C@H](NC(=O)Nc2ccc(Cl)cc2F)C(=O)N[C@@H]2C(=O)N3C[C@H](O)C[C@H]3C(=O)N3CCCC[C@H]3C(=O)N[C@@H](C)C(=O)N3C[C@H](C)C[C@H]3C(=O)O[C@H]2C)c1 | 6.77% (active)
CCCCC/C(=C\c1ccccc1)C1OC(C)C(C)O1 (configuration not stated) | 115%
CCCNNC(=O)/C=C/c1ccc(CNCCc2c(C)[nH]c3ccccc23)cc1 | 33.3% [2.5 µM]
Cc1ccccc1-c1cc(Cc2ccc(F)cc2)c(=O)[nH]n1 | 54.2%
Cc1cc2cc3cc(C)c(N(C)C)cc3[n+](C)c2cc1N(C)C | 47%
COc1cc(/C=C/C(=O)/C=C/c2ccc(-n3ccnc3)cc2)ccc1O | 36.2%
Nc1nc(N)c2c(n1)NC(c1cccc(Nc3ccnc4cc(C(F)(F)F)ccc34)c1)CC(c1ccccc1)=N2 (configuration not stated) | 34.8%
Cc1ccc2c(c1)ncn2-c1ncnc2c1CC(C)c1ccccc1N2C (configuration not stated) | -36.2% (active)

Structure (SMILES) | growth
O=C(NNC(=S)Nc1ccccc1)c1ccncc1 | 117%
Clc1ccc(/C=C/c2nc(N3CCOCC3)c3nc(Cl)c(Cl)cc3n2)cc1 | 98.4%
O=S(=O)(CCN1CCOCC1)Nc1cc(-c2ccc3ncnc(Nc4ccc(F)c(Cl)c4)c3c2)cnc1Cl | 27.3%
COC(=O)[C@]12CC[C@@H](C)[C@H](C)[C@@H]1C1=CC[C@@H]3[C@@]4(C)C[C@@H](OC(C)=O)[C@H](OC(C)=O)[C@@](C)(COC(C)=O)[C@@H]4[C@H](O)C[C@@]3(C)[C@]1(C)CC2 | -10.2% (active)
COc1ccc(C2CC(c3ccccc3)=Nc3ccccc3S2)cc1 (configuration not stated) | 85.7%
CCN(CC)c1ccc2cc(C(Nc3ccc(C)cc3)c3nnnn3C(C)(C)C)c(=O)oc2c1 (configuration not stated) | 89%
C=C(C)CCCC(C)CC#N (configuration not stated) | 108%
CCOC(=O)C/C(=N\Nc1cc(=O)[nH]c2ccc(Br)cc12)C(=O)OCC | -7.84% (active)
CC1=C(C(=O)OCC2CCN(C(=O)OC(C)(C)C)CC2)[C@H](c2cccc(C#N)c2)C2=C(CC(C)(C)CC2=O)N1 | 27.5%
COc1ccc(/C=C2/CCc3cc4ccc(OC)cc4[o+]c32)c(O)c1 | 60.8%
c1ccc(-c2n(Cc3ccc4ccccc4c3)c3ccccc3[n+]2Cc2ccc3ccccc3c2)cc1 | -49.3% (active)
CC(C)[C@H](NC(=O)Cn1cc(C(=O)O)nn1)C(=O)O | 123%
O=C(COc1ccc(/C=C2\Oc3ccccc3C2=O)cc1)Nc1nc2ccccc2s1 | -68.9% (active)
O=C(COc1ccc(/C=C2\Oc3ccccc3C2=O)cc1)c1ccc(Cl)cc1 | 94.5%
COc1ccc(NC(=O)c2ccc3c(c2)nc(-c2cc4ccccc4[nH]c2=O)n3-c2cc(C(C)(C)C)[nH]n2)cc1 | 96.8%
C[N+](C)(CCCCCC[N+](C)(C)C1c2ccccc2-c2ccccc21)C1c2ccccc2-c2ccccc21 | 85.7%
COc1ccc(N=Nc2ccc(O)c(=O)cc2)cc1 | -33.2% (active)
CCOC(=O)C(CC(=O)O)=C(C(=O)OCC)C(=O)OCC | 99.6%
CC[n+]1ccc(Nc2ccc(NC(=O)c3ccc(Nc4cc[n+](CC)c5ccc([N+](=O)[O-])cc45)cc3)cc2)cc1 | 66.9%
